Target: GABRA1
Assay: pooled miR-30 sensor sort-seq; sequence = guide strand
Conditions: shRNA
Further: reference of the scale not given here.

Sequence | sensor-assay potency score (higher = more potent)
ATTGTCATAACCATCTAGGAGT | -0.817
TTAGACGTGATCCATCTTCTGC | -0.591
TTGTGAGAGAATCACTGTCATT | -1.6
TCTTCTGCTACAACCACTGAGC | -0.0993
TTAACAACATTCCAACAGCTAA | -1.39
TTGTCCAAGAAGGTCATACTGG | -0.186
TTAGTGAAATAGTTTACTGTGG | -0.522
TACTTGACTGGACAATTCCAGA | -1.07
TACATCTATTGTATATTCCATA | -0.691
TACTGTGGCAAACTCAATCAGA | -0.32
TTTTCTTGTATCTTTGAACCAT | 0.355
TTTATCTCTAAAACATCTGGGC | 0.106

Target: GABRB2
Assay: as above
Conditions: shRNA

Sequence | sensor-assay potency score (higher = more potent)
TAGGCTAGCATTGTGCTTCTGG | 0.754
TTAAAGCTGAGGGATAACCTGG | -0.689
TTACATTATAGGACAGCCTCTT | -0.0422
TGAAAGTACATTGTCAAGGTAT | 0.245
TTTCAGGAGTCTATCCACCGTC | -0.228
TTGCGCCACATGTCGTTCCAGA | -0.912
TTCAGGAGTCTATCCACCGTCT | 0.156
TATCTCTCCAGGCTTGTTGAAA | -1.12
TCAGAAACCATATCGATGCTGG | 0.313
TTTGTAATCTACAATAGAGAAC | -1.05
TATTACATTATAGGACAGCCTC | -0.766
TTTCTCTTAAGCTTAAAGCTGA | -0.0649
TGAAGCATCGTAATTAATCCAG | -0.467
TCTGAGTCCATAAAGGACGGTG | -0.531
TTAATCCAGAAGGAGACCCAGG | -0.469
TTGTTGAAAGTACATTGTCAAG | -1.79
TTATCGTTCAGGAAATAGGTAT | -0.408
TACATTATAGGACAGCCTCTTA | -0.982
TAATCTACAATAGAGAACTGTG | -0.184
TTAACCAGCGACATATTACTAG | -0.576
TCATAGGCTAGCATTGTGCTTC | -0.299
TCTACAATAGAGAACTGTGGAA | -0.939

Target: GABRP
Assay: as above
Conditions: shRNA

Sequence | sensor-assay potency score (higher = more potent)
TTTCATTGTCAAGTCACTGTAG | 0.714
TTTGAATTGTGAAATAATCAAC | -1.06
AAATACAGAACATTCCTCCGAA | 0.853
TTGGACTCCACAATGTAAGTAT | 0.553
ACAAACTTGAACTTGTCGCTGG | 0.62
TAGTAATACTGACTTCTTCTAC | -0.185

From the OligoGym collection
